In PubChem BioAssay (NCI):
Compounds without any hit were thinned out: in the full panel of roughly 83,000, 20% have a hit.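 How to read the values: 0–100, growth inhibition (40 = 60% inhibited); 0, no net growth; -100 to 0, cell death (-40 = 40% of starting cells died; -100 = all dead).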 Activity calls are given as the source filed them. How the source made its calls: active means growth percent below 10; inactive means the rest.

Columns and labels:
Assay in all cases: NCI-60 one-dose screen, 48 h (100 = growth as untreated, 0 = no growth, -100 = all killed)
HCT-15 colon = tested on: HCT-15 colon
HT29 colon = tested on: HT29 colon
SNB-75 CNS = tested on: SNB-75 CNS
SNB-19 CNS = tested on: SNB-19 CNS
U251 CNS = tested on: U251 CNS
PC-3 prostate = tested on: PC-3 prostate
SK-MEL-5 melanoma = tested on: SK-MEL-5 melanoma
UACC-62 melanoma = tested on: UACC-62 melanoma
LOX IMVI melanoma = tested on: LOX IMVI melanoma
SK-MEL-28 melanoma = tested on: SK-MEL-28 melanoma

Measured: growth

COc1ccc(N=Nc2c(N)nn3c(-c4ccc([N+](=O)[O-])cc4)ccnc23)cc1
inactive: HCT-15 colon; 10 µM unless noted 101% | HT29 colon; 10 µM unless noted 96.3% | SNB-75 CNS; 10 µM unless noted 85.4% | SNB-19 CNS; 10 µM unless noted 108% | U251 CNS; 10 µM unless noted 107% | PC-3 prostate; 10 µM unless noted 101% | SK-MEL-5 melanoma; 10 µM unless noted 94.2% | UACC-62 melanoma; 10 µM unless noted 94.5% | LOX IMVI melanoma; 10 µM unless noted 99.9% | SK-MEL-28 melanoma; 10 µM unless noted 101%

CC/C(=C(/c1ccc(O)cc1)c1ccc(OCCN(C)C(=O)CCOCCNC(=O)Cc2ccc3c(c2)CN([C@@H]2CCC(=O)NC2=O)C3=O)cc1)c1ccccc1
inactive: HCT-15 colon; 1 µM 108% | HCT-15 colon; 10 µM 100% | HT29 colon; 1 µM 103% | HT29 colon; 10 µM 91.3% | SNB-75 CNS; 1 µM 57% | SNB-75 CNS; 10 µM 27.8% | SNB-19 CNS; 1 µM 75.9% | SNB-19 CNS; 10 µM 62.1% | U251 CNS; 1 µM 96.2% | U251 CNS; 10 µM 92.6% | PC-3 prostate; 1 µM 42.7% | PC-3 prostate; 10 µM 27.4% | SK-MEL-5 melanoma; 1 µM 97% | SK-MEL-5 melanoma; 10 µM 71.5% | UACC-62 melanoma; 1 µM 96.9% | UACC-62 melanoma; 10 µM 85.5% | LOX IMVI melanoma; 1 µM 99.2% | LOX IMVI melanoma; 10 µM 93.6% | SK-MEL-28 melanoma; 1 µM 101% | SK-MEL-28 melanoma; 10 µM 80.2%

COc1ccc(-c2cc(-c3cc(OC)c(OC)c(OC)c3)[nH]c(=O)c2C#N)cc1
active: SNB-75 CNS; 10 µM unless noted -22.4% | SNB-19 CNS; 10 µM unless noted 8.18%
inactive: HCT-15 colon; 10 µM unless noted 81% | HT29 colon; 10 µM unless noted 103% | U251 CNS; 10 µM unless noted 42.2% | PC-3 prostate; 10 µM unless noted 70.9% | SK-MEL-5 melanoma; 10 µM unless noted 64.9% | UACC-62 melanoma; 10 µM unless noted 59.3% | LOX IMVI melanoma; 10 µM unless noted 40.2% | SK-MEL-28 melanoma; 10 µM unless noted 51.9%

COc1cc(/C=C/C(=O)c2ccc(S(=O)(=O)NCCNc3nc(N(C)C)nc(N4CCOCC4)n3)cc2)cc(OC)c1OC
inactive: SNB-75 CNS; 10 µM unless noted 20% | SNB-19 CNS; 10 µM unless noted 29.1% | SK-MEL-5 melanoma; 10 µM unless noted 18.8%
active: HCT-15 colon; 10 µM unless noted -100% | HT29 colon; 10 µM unless noted -100% | U251 CNS; 10 µM unless noted -100% | PC-3 prostate; 10 µM unless noted -76.5% | UACC-62 melanoma; 10 µM unless noted -21.7% | LOX IMVI melanoma; 10 µM unless noted -100% | SK-MEL-28 melanoma; 10 µM unless noted -100%

Fc1ccccc1CNc1nc(SCCN2CCOCC2)nc2c1cnn2CC(Cl)c1ccc(Br)cc1 (stereo not given)
active: HCT-15 colon; 10 µM unless noted -53.3% | HT29 colon; 10 µM unless noted -33.6% | SK-MEL-5 melanoma; 10 µM unless noted -76% | UACC-62 melanoma; 10 µM unless noted -4.51% | LOX IMVI melanoma; 10 µM unless noted 1.88%
inactive: SNB-75 CNS; 10 µM unless noted 50.1% | SNB-19 CNS; 10 µM unless noted 52.6% | U251 CNS; 10 µM unless noted 37.8% | PC-3 prostate; 10 µM unless noted 30.3% | SK-MEL-28 melanoma; 10 µM unless noted 22%

COc1cc(NC(=O)CSc2nnc(-c3ccc(-c4nc5ccc(Cl)cc5[nH]4)cc3)o2)cc(OC)c1OC
active: SK-MEL-5 melanoma; 10 µM unless noted 5.22%
inactive: HCT-15 colon; 10 µM unless noted 25.6% | HT29 colon; 10 µM unless noted 51.3% | SNB-75 CNS; 10 µM unless noted 36.8% | SNB-19 CNS; 10 µM unless noted 49.3% | U251 CNS; 10 µM unless noted 32.8% | PC-3 prostate; 10 µM unless noted 52.3% | UACC-62 melanoma; 10 µM unless noted 28.4% | LOX IMVI melanoma; 10 µM unless noted 32.2% | SK-MEL-28 melanoma; 10 µM unless noted 49.1%

C[C@H](NC(=O)c1ccc2c(-c3ccc(C(F)(F)F)cc3)cccc2c1)c1ccccn1
inactive: HCT-15 colon; 10 µM unless noted 20.4% | HT29 colon; 10 µM unless noted 26.6% | SNB-75 CNS; 10 µM unless noted 87.3% | SNB-19 CNS; 10 µM unless noted 42% | U251 CNS; 10 µM unless noted 42.3% | PC-3 prostate; 10 µM unless noted 34.2% | SK-MEL-5 melanoma; 10 µM unless noted 34.7% | UACC-62 melanoma; 10 µM unless noted 60.3% | LOX IMVI melanoma; 10 µM unless noted 43.7% | SK-MEL-28 melanoma; 10 µM unless noted 74.6%

O=C(N/N=C/c1ccc(Br)o1)c1[nH]c2ccc(Br)cc2c1-c1ccccc1
active: HCT-15 colon; 10 µM unless noted -6.94% | HT29 colon; 10 µM unless noted -46.2% | SNB-75 CNS; 10 µM unless noted -18.3% | SNB-19 CNS; 10 µM unless noted 0.0073% | U251 CNS; 10 µM unless noted -75.3% | PC-3 prostate; 10 µM unless noted 7.74% | SK-MEL-5 melanoma; 10 µM unless noted -78.5% | UACC-62 melanoma; 10 µM unless noted 5.43% | LOX IMVI melanoma; 10 µM unless noted -62.8% | SK-MEL-28 melanoma; 10 µM unless noted -20.9%

Cc1ccc(NC(=O)N/N=C/c2c[nH]c3ccccc23)c(C)c1
active: HCT-15 colon; 10 µM unless noted 9.06% | HT29 colon; 10 µM unless noted -35.4% | U251 CNS; 10 µM unless noted 9.2% | SK-MEL-5 melanoma; 10 µM unless noted 5.42% | UACC-62 melanoma; 10 µM unless noted 8.67% | LOX IMVI melanoma; 10 µM unless noted -19%
inactive: SNB-75 CNS; 10 µM unless noted 14.5% | SNB-19 CNS; 10 µM unless noted 34.7% | PC-3 prostate; 10 µM unless noted 27.8% | SK-MEL-28 melanoma; 10 µM unless noted 47.8%

Cc1ccc(S(=O)(=O)Nc2ccc(-c3ccc4c(c3)NC(=O)/C4=C\c3ccc[nH]3)cc2)cc1
inactive: HCT-15 colon; 10 µM unless noted 68.7% | HT29 colon; 10 µM unless noted 78.5% | SNB-75 CNS; 10 µM unless noted 96.1% | SNB-19 CNS; 10 µM unless noted 95.1% | U251 CNS; 10 µM unless noted 77.3% | PC-3 prostate; 10 µM unless noted 80.1% | SK-MEL-5 melanoma; 10 µM unless noted 99.1% | UACC-62 melanoma; 10 µM unless noted 89.8% | LOX IMVI melanoma; 10 µM unless noted 91.7% | SK-MEL-28 melanoma; 10 µM unless noted 95.9%

NCCCCn1c(SCCc2c[nH]c3ccccc23)nnc1-c1ccc2ccccc2n1
inactive: SNB-19 CNS; 10 µM unless noted 18.6%
active: HCT-15 colon; 10 µM unless noted -1.2% | HT29 colon; 10 µM unless noted -45.3% | SNB-75 CNS; 10 µM unless noted 0.128% | U251 CNS; 10 µM unless noted -84.8% | PC-3 prostate; 10 µM unless noted 2.82% | SK-MEL-5 melanoma; 10 µM unless noted -99.4% | UACC-62 melanoma; 10 µM unless noted -88.5% | LOX IMVI melanoma; 10 µM unless noted -95.6% | SK-MEL-28 melanoma; 10 µM unless noted -97.4%

N#CC1=C(c2ccco2)Nc2c(c(-c3ccccc3)nn2-c2ccccc2)C12C(=O)Nc1ccc(Br)cc12 (stereo not given)
active: SNB-75 CNS; 10 µM unless noted -8.95% | U251 CNS; 10 µM unless noted 1.85%
inactive: HCT-15 colon; 10 µM unless noted 38.6% | HT29 colon; 10 µM unless noted 49.5% | SNB-19 CNS; 10 µM unless noted 60% | PC-3 prostate; 10 µM unless noted 24.1% | SK-MEL-5 melanoma; 10 µM unless noted 59% | UACC-62 melanoma; 10 µM unless noted 51.5% | LOX IMVI melanoma; 10 µM unless noted 21.3% | SK-MEL-28 melanoma; 10 µM unless noted 67.5%

Cc1ccc2c(c1)nc(-c1ccccc1)n2CC(=O)N=Nc1c(O)[nH]c2ccc(Cl)cc12
active: HCT-15 colon; 10 µM unless noted -45.7% | HT29 colon; 10 µM unless noted -62.7% | SNB-75 CNS; 10 µM unless noted -83% | SNB-19 CNS; 10 µM unless noted -62.3% | U251 CNS; 10 µM unless noted -77.7% | PC-3 prostate; 10 µM unless noted -51.2% | SK-MEL-5 melanoma; 10 µM unless noted -62.6% | UACC-62 melanoma; 10 µM unless noted -63.5% | LOX IMVI melanoma; 10 µM unless noted -70.1% | SK-MEL-28 melanoma; 10 µM unless noted -71.7%
